# TRHR agonist = qHTS for Small Molecule Agonists and Allosteric Enhancers of Human TRH Receptor: Primary Screen for Agonists; TRHR cells, calcium flux fluo-8, FDSS agonist mode; activation, % at 2 µM; actives 0.18% (n = 360,000); AID 493084, 2011; note: 0% is about no effect
#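 In this calcium-flux screen, cells bearing human TRHR are dye-loaded with fluo-8, baselined for 10 cycles, then exposed to library compounds; positive kinetic calcium responses during the agonist phase mark hits, with TRH as control.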
# TRHR enhancer = qHTS for Small Molecule Agonists and Allosteric Enhancers of Human TRH Receptor: Primary Screen for Enhancers | Thyrotropin-releasing hormone receptor (Homo sapiens), P34981 | TRHR cells, fluo-8 calcium fluorescence, EC20 TRH enhancement | AID 493056, 2011 | enhancement, % at 2 µM | actives 0.66% (n = 360,000); in the data active = enhancement above about 30%; note: 0% is about no effect
#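 Enhancer read-out: after compound pinning and an initial kinetic agonist-mode read, an EC20 of TRH (10 nM final) was injected and fluo-8 calcium signal (Ex 480/Em 530) followed at 1 s/cycle for 100 cycles in TRHR-expressing cells.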
# D1 agonist = Allosteric Agonists of the Human D1 Dopamine Receptor: qHTS. actives 1% (n = 360,000). AID 504660, 2011. activation, % at 2 µM. HEK293 T-REx D1 cells, calcium flux, agonist mode; note: 0% is about no effect
#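 Inducible HEK293 T-REx D1 cells, force-coupled to calcium signalling, were plated at 4000 cells/well with tetracycline and held overnight at 30 C. After no-wash calcium dye loading, compound-evoked calcium rise over 180 s flagged agonists.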
# USP1-UAF1 inh = Inhibitors of USP1/UAF1: Primary Screen; recombinant USP1/UAF1, Ub-Rhodamine cleavage fluorescence; Potency, µM (highest dose often 57.1 µM), for the others: top-dose activity change, negative = inhibition, actives largely listed as inhibitors; actives 0.23% (n = 390,000); active = well fitted inhibition curve with a large enough effect; inconclusive = small, poorly fitted or top-dose-only effect; inactive = no such curve, though single readings can be large or run the other way; note: potency is the fitted concentration of half-maximal effect; % is set by controls: 0 for no effect and ±100 for the full control effect; nearly all actives have a fitted effect of over 60% in size
# Target sequence (O94782 whole entry, looked up): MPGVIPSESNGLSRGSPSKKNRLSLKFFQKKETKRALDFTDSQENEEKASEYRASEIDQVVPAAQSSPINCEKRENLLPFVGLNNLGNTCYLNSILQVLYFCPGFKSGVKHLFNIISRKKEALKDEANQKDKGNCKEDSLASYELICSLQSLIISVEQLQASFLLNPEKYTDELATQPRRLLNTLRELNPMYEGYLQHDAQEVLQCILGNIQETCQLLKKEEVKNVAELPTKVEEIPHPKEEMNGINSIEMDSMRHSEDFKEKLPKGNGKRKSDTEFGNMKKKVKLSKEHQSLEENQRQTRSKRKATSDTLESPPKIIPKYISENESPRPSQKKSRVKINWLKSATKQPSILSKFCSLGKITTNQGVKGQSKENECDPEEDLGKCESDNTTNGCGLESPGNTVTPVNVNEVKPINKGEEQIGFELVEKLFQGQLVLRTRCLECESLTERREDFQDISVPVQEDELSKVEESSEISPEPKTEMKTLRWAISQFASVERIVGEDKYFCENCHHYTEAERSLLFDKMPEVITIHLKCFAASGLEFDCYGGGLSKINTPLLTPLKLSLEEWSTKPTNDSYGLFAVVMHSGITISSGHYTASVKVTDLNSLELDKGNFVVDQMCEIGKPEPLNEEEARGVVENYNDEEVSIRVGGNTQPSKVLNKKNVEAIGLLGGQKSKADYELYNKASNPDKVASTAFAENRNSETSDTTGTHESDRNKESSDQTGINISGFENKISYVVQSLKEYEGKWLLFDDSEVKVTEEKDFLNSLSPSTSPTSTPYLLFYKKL
#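 USP1/UAF1 complex at 1 nM was preincubated with compound for 15 min at room temperature, then Ub-Rho substrate (150nM final) was added. Fluorescence (480/540 nm) was read kinetically, 6 reads every 60 seconds.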
# D1 PAM = Potentiators of Human D1 Dopamine Receptor: qHTS; AID 504651, 2011; HEK293 TREx D1 cells, calcium flux, dopamine EC20 potentiation; actives 0.036% (n = 360,000); potentiation, % at 10 µM; in the data active = potentiation above about 30%; note: 0% is about no effect
# D1 antagonist = Antagonist of Human D 1 Dopamine Receptor: qHTS | D(1A) dopamine receptor (Homo sapiens), P21728 | HEK293 TREx D1 cells, calcium flux, dopamine EC80; active compounds read low | activity change, negative = inhibition, % at 10 µM | actives 3.2% (n = 360,000) | AID 504652, 2011; in the data active = activity change below about -30%; note: % is set by controls: 0 for no effect and ±100 for the full control effect
#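 Cells carrying a force-coupled, tetracycline-inducible human D1 receptor report calcium flux. Each well gets a 10 s baseline, compound with 180 s monitoring, then an EC80 dopamine stimulus with a second 180 s kinetic read.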
# Starred values were filed as active, the others as inactive; u = inconclusive; x = not tested or not shown; ! = a repeat was not active. A selection: hits, their analogues and other compounds. The true share with any hit is near 4.4%. Cut-off read from the data, not from the text of the source, unless noted: active = activation above about 30%; inactive = the rest.
SMILES,TRHR agonist,TRHR enhancer,D1 agonist,USP1-UAF1 inh,D1 PAM,D1 antagonist
CCOC(=O)N/N=C\c1ccc(-c2cccc(C(F)(F)F)c2)o1,-1,-9,3,-8%,-2,-5
Cc1ccccc1Nc1cc2ccccc2c(=O)[nH]1,3,-3,2,1µM*,-5,-7
CCCN1CCC(NC(=O)c2cccc(Oc3ccccc3)c2)CC1,2,-4,2,2%,-5,-14
CCOC(=O)c1c(-c2ccc(OC)cc2)csc1/N=C/C1C(=O)CCCC1=O,12,21,29,-16%,-8,-47*
CC(NC(=O)c1cc(-c2cccnc2)nc2ccc(Br)cc12)C1CCCO1 (configuration not stated),0,8,0,-3%,2,-34*
CCC(=O)N1CCCc2cc(S(=O)(=O)N3CCC(C(=O)NC4CCCCC4)CC3)ccc21,-1,1,2,-12%,4,4
COc1ccc(OC)c(CCNc2ncnc3onc(-c4ccc(Cl)cc4)c23)c1,2,-10,11,-28%,0,-3
O=C(NCc1ccccc1)c1cccc(COc2ccc(Cl)cc2)c1,0,0,38*,-12%,-8,0
CC(C)Cn1c(-c2ccco2)nc2c(c(=O)c3ccccc3n2C)c1=O,6,-10,6,x,-5,-17
CC1=C([N+](=O)[O-])C(c2ccccc2)NC(=O)N1 (configuration not stated),0,-7,0,-24%,1,-33*
O=C(COC(=O)Cc1ccccc1F)Nc1ccc(SC(F)F)cc1,0,-6,8,-19%,-7,-35*
S=C(NCc1ccncc1)Nc1cc(Cl)cc(Cl)c1,1,4,15,-10%,-13,-31*
COc1ccc(CNCCC(c2ccc(C)cc2)c2ccco2)cc1 (configuration not stated),3,5,92*,-26%,-2,-7
COc1ccc(OC)c2c1CCC2=O,-1,7,0,3%,-8,-65*
Cc1nc2nc(C)c(CCC(=O)NC(C)c3ccc4c(c3)OCCO4)c(C)n2n1 (configuration not stated),0,-5,6,-10%,-8,-48*
O=C1N/C(=N/O)S/C1=C/c1cccc([N+](=O)[O-])c1,-2,-29,3,-9%,1,-18
CCC(=O)N1c2ccc(S(=O)(=O)CCC(=O)N3CCN(c4ccc(F)cc4)CC3)cc2CC1C (configuration not stated),-1,16,7,u,6,-4
Nc1cc(S(=O)(=O)Nc2cc(Cl)ccc2Cl)ccc1N1CCCC1,-1,6,4,-18%,-10,-33*
Cc1cccc(CCNC(=O)CN(C)S(=O)(=O)c2ccc3c(c2)c(=O)n(C)c(=O)n3C)c1,0,-7,1,-11%,-7,4
O=C(CC1NCCNC1=O)Nc1ccc(Cl)c(Cl)c1 (configuration not stated),0,-2,2,-18%,1,21
Cc1ccccc1NS(=O)(=O)c1cc2c(cc1C)NC(=O)CO2,0,1,8,-25%,8,-17
O=C(O)c1ccc(Cn2cnc3sc4c(c3c2=O)CCCC4)cc1,0,2,3,-23%,5,-29
CCOC(=O)C1=C(C)NC(C)=C(C(=O)OCC)C1,0,-4,1,22µM*!,-1,5
CC(C)Sc1nc2c(c(=O)[nH]1)C(c1cccs1)C1=C(CC(C)(C)CC1=O)N2 (configuration not stated),0,33*,0,-15%,1,4
O=[N+]([O-])c1ccc(/C=N/NC2=NS(=O)(=O)c3ccccc32)cc1,1,-4,4,-10%,4,13
SMILES,TRHR agonist,TRHR enhancer,D1 agonist,USP1-UAF1 inh,D1 PAM,D1 antagonist
COc1ccc([N+](=O)[O-])cc1NC(=O)CCN1CCN(C)CC1,0,18,3,u,-4,2
Cc1ccc(-n2ncc3c2CC(C)(C)CC3NC(=O)c2ccccn2)cc1 (configuration not stated),1,15,1,u,-3,-76*
CCOC(=O)c1c(C)oc2nc(C)nc(NCCc3ccc(C)cc3)c12,1,21,0,-1%,3,-5
CCCN1C=CC(=C/C=C(\C#N)C(=O)OCC)C=C1,58*,6,33*,x,0,-7
Cc1cccc(CSc2nnc3[nH]c(=O)cc(-c4ccccc4)n23)c1,0,19,-4,11%,0,x
CN(C)/C=C/C(=O)c1cccc(Cl)c1,-1,8,6,-3%,1,12
Cc1ccc(S(=O)(=O)/N=C2/C=C(Sc3ncn[nH]3)C(=O)c3ccccc32)cc1,0,-4,6,1µM*,4,24
O=C(N/N=C/C1CC=CCC1)c1ccccc1O (configuration not stated),0,0,1,8%,4,3
NC(=O)c1ccc(NC(=O)COC(=O)/C=C/c2ccc3c(c2)OCO3)cc1,4,-2,8,-24%,1,-41*
N#CC(C#N)=C1C=CC=CN1/C(=C\c1ccco1)C(=O)c1ccc(Cl)cc1,0,-9,3,-10%,-11,-52*
COc1ccc(CCNC(=O)C(=O)NCC2OCCCN2S(=O)(=O)c2cc(C)ccc2C)cc1 (configuration not stated),0,-1,1,-3%,3,-44*
Cc1nc2ccc(S(=O)(=O)N(C)CC(=O)Nc3cccc(C(F)(F)F)c3)cc2s1,-2,-4,18,-25%,-2,-33*
CNS(=O)(=O)c1cc(-c2nn3c(C)nnc3c3ccccc23)ccc1C,1,-7,4,-9%,2,-3
CC1CC(C)CN(C(=S)Nc2ccc(OC(F)F)cc2)C1 (configuration not stated),1,5,5,-17%,-3,-17

# Assay outcomes deposited in PubChem BioAssay by National Center for Advancing Translational Sciences (NCATS).
